# Data from PubChem BioAssay.
# Where “and” joins values, the source holds several entries; their conditions need not be identical. Equal entries are not always repeated. For some assays here: Measured potencies and affinities stand elsewhere. More than one record can exist for a structure, and the calls need not agree. Calls of active or inactive are those of the source. Unless noted, no rule for the calls is given here.
# How the values were obtained:
# [1] = P. berghei load reduction in hepatocytes – cell-based, HepG2, luciferase luminescence, HepG2 viability, primary screen (AID 624349; in the data active = parasite load remaining mostly below about 12%, no sharp cut-off; inactive = mostly above about 10%;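 also: 100% = mean of DMSO negative control wells on the same plate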); details: P. berghei liver stage in HepG2, luciferase luminescence, concentration not given here; parasite load remaining: stronger effect = lower value; viability: measured here: HepG2 viability without parasites
# [2] = EMT-state selective cytotoxicity in co-culture – imaging, PC-3E GFP, TEM4-18 mCherry, primary screen (AID 1345086;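 active = compounds killing one labelled cell type while sparing the other, by normalised counts and ratio limits, not self-fluorescent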;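 as to all read-outs here: cells exposed to compound for 72 h before imaging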;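 as to red/green cell ratio (normalised): normalised mesenchymal count divided by normalised epithelial count so high means epithelial killing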); details: PC-3E GFP / TEM4-18 mCherry co-culture, imaging cell counts, at 1 µM; for red/green cell ratio (normalised): actives lie on both sides
# [3] = viability loss with induced miR-34 in A549 – imaging, A549 dox-inducible miR-34, nuclei and caspase counts, primary screen (AID 1347080;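 active = compounds whose cell count with miR-34 switched on is under 0.7 times the count with it off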); details: A549 miR-34 inducible, Hoechst nuclei count, 48 h
# [4] = target: Mitogen-activated protein kinase 7 (Homo sapiens) (UniProt Q13164); assay: Gal4-ERK5 driven luciferase induction – cell-based, HTS, primary screen (AID 1508626;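 active = luciferase signal above three times the same-plate solvent-only control wells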;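 also: luciferase driven by Gal4-ERK5 fusion binding five Gal4 sites before minimal TATA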); details: HeLa Gal4-ERK5 transactivation, 18 h, at 5 µM, stronger effect = higher value
# Sequence of Mitogen-activated protein kinase 7 (Homo sapiens) (Q13164 whole entry, looked up, the tested form may be a part): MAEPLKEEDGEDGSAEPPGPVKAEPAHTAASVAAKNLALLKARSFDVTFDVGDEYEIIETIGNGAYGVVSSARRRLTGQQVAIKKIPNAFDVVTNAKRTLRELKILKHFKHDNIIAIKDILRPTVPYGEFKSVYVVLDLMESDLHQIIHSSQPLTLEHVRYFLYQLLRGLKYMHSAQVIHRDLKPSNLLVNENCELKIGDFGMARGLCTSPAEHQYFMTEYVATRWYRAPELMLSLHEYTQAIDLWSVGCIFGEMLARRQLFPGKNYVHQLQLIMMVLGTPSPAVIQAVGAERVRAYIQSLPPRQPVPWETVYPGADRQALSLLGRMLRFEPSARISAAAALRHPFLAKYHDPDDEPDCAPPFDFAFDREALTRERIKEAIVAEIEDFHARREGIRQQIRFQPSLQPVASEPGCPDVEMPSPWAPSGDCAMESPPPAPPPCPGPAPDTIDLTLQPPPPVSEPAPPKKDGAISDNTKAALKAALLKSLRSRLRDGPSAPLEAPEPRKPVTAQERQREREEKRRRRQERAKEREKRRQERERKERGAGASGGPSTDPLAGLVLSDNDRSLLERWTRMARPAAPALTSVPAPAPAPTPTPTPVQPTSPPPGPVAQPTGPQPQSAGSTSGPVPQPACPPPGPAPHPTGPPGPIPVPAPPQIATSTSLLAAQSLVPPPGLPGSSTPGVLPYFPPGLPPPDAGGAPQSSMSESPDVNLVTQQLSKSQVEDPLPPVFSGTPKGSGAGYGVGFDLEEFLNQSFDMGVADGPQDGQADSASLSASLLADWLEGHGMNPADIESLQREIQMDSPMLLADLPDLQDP
# [5] = system: Hepatitis C virus NS3 helicase; assay: blockers of NS3h binding to ssDNA – biochemical, fluorescence polarization, LOPAC1280 library, primary screen (AID 687035; in the data active = inhibition above about 37%); details: Purified HCV NS3 helicase, Cy5-dT15 ssDNA binding fluorescence polarization; stronger effect = higher value; concentration not given here
# [6] = compounds altering Cy5-DNA-NS3h complex signal – biochemical, LOPAC1280, artefact control for HCV NS3 helicase inhibitor project (AID 687037); details: Cy5-DNA-NS3h complex fluorescence interference counterscreen
# [7] = system: Aerobactin synthetase IucA (Klebsiella pneumoniae); assay: inhibition of K. pneumoniae IucA enzyme – biochemical, Tocris library, absorbance (AID 1345561); details: purified IucA enzyme assay, absorbance (OD) read-out; stronger effect = lower value;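 tested at 8 µM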;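 also: 100% = enzyme without compound and 0% = no enzyme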
# [8] = system: Aerobactin synthetase IucA (Klebsiella pneumoniae, hypervirulent); assay: biochemical IucA inhibition screen of LOPAC library by absorbance (AID 1346212); details: IucA enzyme assay, absorbance (OD) readout; stronger effect = lower value;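 tested at 8 µM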;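 also: 100% = no compound wells and 0% = no enzyme wells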
# [9] = blockers of cellular phospholipid synthesis – cell-based, LOPAC library, screen 4, primary screen (AID 1347384); details: animal cells, phospholipid biosynthesis inhibition screen; at 10 µM
# [10] = galactose survival enhancers in mitochondrial complex I cybrids – cell-based, galactose medium, ATP luminescence, primary screen (AID 1645843;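 active = z-score of at least 1.8 in each of two replicates, scored against plate mean and spread of sample wells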;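 also: positive z means more ATP and so rescue of galactose-driven cybrid death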); details: complex I mutant cybrid cells, 72 h, stronger effect = higher value
# [11] = blockers of polyQ-driven CASP3 activation – cell-based (AID 1583); details: polyglutamine-induced caspase-3 activation, cell assay; stronger effect = higher value;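 tested at 10 µM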
# [12] = yeast 75Q aggregation reduction – 75Q-TubU reporter (AID 1593); details: Yeast 75Q polyglutamine aggregation reporter
# [13] = restoration of touch response, mutant HTT neurons – whole organism, C. elegans mechanosensory neurons, N-terminal huntingtin (AID 1599); details: C. elegans polyQ-huntingtin mechanosensory neurons, stronger effect = higher value
# [14] = blockers of cytochrome c efflux from mitochondria – biochemical, purified mitochondria (AID 1603); details: stronger effect = lower value;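 also: mouse liver mitochondria challenged with calcium chloride; signal normalized to the plate average as 100%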
# [15] = polyglutamine aggregate formation blockers (AID 1604); details: polyglutamine-induced protein aggregation inhibition assay; stronger effect = higher value; tested at 2.5 µM
# [16] = glutamate transport activators, MN-1 cells, MN-1 cell line (AID 1612); details: MN-1 motor neuron cells, stronger effect = higher value;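 also: tested at 1 µM final; 0% = mean of DMSO vehicle wells on each plate; positive means more glutamate uptake than control and negative means less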
# [17] = 75Q-TubH aggregate inhibition, S. cerevisiae, yeast (AID 1616); details: S. cerevisiae 75Q-TubH polyglutamine aggregation suppression; stronger effect = higher value
# [18] = compounds altering circadian rhythm period length – cell-based, LOPAC library, luminescence reporter (AID 2774); details: circadian reporter cells, at 7 µM, actives lie on both sides;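 also: values are relative to mean of DMSO wells on each plate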
# [19] = MELAS cybrid and Rieske KO viability enhancers – cell-based, MELAS cybrids, Rieske KO mouse fibroblasts, CellTiter-Glo, primary screen (AID 1508586;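 active = mean z-score across replicates of 1.96 or higher in either the MELAS or the Rieske mutant cell line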;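 also: z relative to plate mean and SD of compound and empty wells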); details: low glucose
# [20] = measured here: epithelial PC-3E GFP cell survival
# [21] = measured here: mesenchymal TEM4-18 mCherry cell survival
# [22] = measured here: relative caspase fold change +Dox/-Dox
# [23] = measured here: total cells with miR-34 induction, stronger effect = lower value
# [24] = measured here: total cells without miR-34 induction
# [25] = stronger effect = lower value, cell number ratio, induced over uninduced
compound,measurement,setting,value
c1cncc(C2=NCCC2)c1,parasite load remaining,[1],113% (inactive)
same,viability,[1],106%
same,red/green cell ratio (normalised),[2],0.94 (inactive)
same,normalised cell number,[2]; [20],1
same,normalised cell number,[2]; [21],0.94
same,fold change,[3]; stronger effect = lower value,0.891 (inactive)
same,fold change,[3]; [22],1.54
same,cell count,[3]; [23],7680
same,cell count,[3]; [24],8620
same,luciferase signal,[4],48 AU (inactive)
O=C(N[C@H]1CN2CCC1CC2)c1ccc(Cl)cc1,inhibition,[5],-1% (inactive)
same,fluorescence ratio (interference),[6],1 (inactive)
same,remaining activity,[7],93.4% (inactive)
same,remaining activity,[8],109% (inactive)
same,fold change,[3]; stronger effect = lower value,1.07 (inactive)
same,fold change,[3]; [25],0.932 (inactive)
same,fold change,[3]; [22],1.52 and 1.27
same,cell count,[3]; [23],10700 and 8830
same,cell count,[3]; [24],10000 and 9480
same,outcome,[9],inactive
same,z-score,[10],0.385 (inactive) and 0.125 (inactive)
CCNC1(c2cccs2)CCCCC1=O (stereo not given),parasite load remaining,[1],136% (inactive)
same,viability,[1],77%
same,red/green cell ratio (normalised),[2],0.77 (inactive)
same,normalised cell number,[2]; [20],1.37
same,normalised cell number,[2]; [21],1.05
same,fold change,[3]; stronger effect = lower value,0.914 (inactive)
same,fold change,[3]; [22],0.59
same,cell count,[3]; [23],8750
same,cell count,[3]; [24],9570
O1[As]2O[As]3O[As]1O[As](O2)O3,parasite load remaining,[1],61.8% (inactive)
same,viability,[1],103%
same,red/green cell ratio (normalised),[2],0.77 (inactive)
same,normalised cell number,[2]; [20],1.19
same,normalised cell number,[2]; [21],0.92
same,fold change,[3]; stronger effect = lower value,0.844 (inactive)
same,fold change,[3]; [22],2.16
same,cell count,[3]; [23],11700
same,cell count,[3]; [24],13900
C[C@]12CCC(=O)C=C1CCC1C2CC[C@@]2(C)C1CC[C@@H]2O (stereo not given in full),inhibition,[11],-4.21%
same,score,[12],-1.11
same,rescue above control,[13],4.25
same,cytochrome c release ratio,[14],1.03
same,inhibition of aggregation,[15],-1.96%
same,glutamate uptake change,[16],18.8%
same,aggregation suppression score,[17],-0.43
same,parasite load remaining,[1],68.4% (inactive)
same,viability,[1],110%
same,red/green cell ratio (normalised),[2],1.12 (inactive)
same,normalised cell number,[2]; [20],0.76
same,normalised cell number,[2]; [21],0.85
same,fold change,[3]; stronger effect = lower value,0.943 (inactive)
same,fold change,[3]; [22],2.07
same,cell count,[3]; [23],10700
same,cell count,[3]; [24],11300
CC(=O)NCCc1c[nH]c2ccccc12,period change,[18],0.04 h (inactive)
same,inhibition,[5],-3% (inactive)
same,fluorescence ratio (interference),[6],0.9 (inactive)
same,remaining activity,[7],90.2% (inactive)
same,remaining activity,[8],105% (inactive)
same,fold change,[3]; stronger effect = lower value,1.01 (inactive) and 0.947 (inactive)
same,fold change,[3]; [22],0.736 and 0.687
same,cell count,[3]; [23],10200 and 9110
same,cell count,[3]; [24],10200 and 9620
same,outcome,[9],inactive
same,z-score,[10],0.505 (inactive) and 0.035 (inactive)
Cc1[nH]c2ccc(O)cc2c1CCN,period change,[18],0.13 h (inactive)
same,inhibition,[5],-6% (inactive)
same,fluorescence ratio (interference),[6],0.9 (inactive)
same,remaining activity,[7],104% (inactive)
same,remaining activity,[8],118% (inactive)
same,fold change,[3]; stronger effect = lower value,1.04 (inactive) and 1.02 (inactive)
same,fold change,[3]; [22],0.914 and 0.703
same,cell count,[3]; [23],10800 and 9460
same,cell count,[3]; [24],10400 and 9310
same,outcome,[9],inactive
same,z-score,[10],0.345 (inactive) and -0.12 (inactive)
CC1=NN=C(c2ccc(N)cc2)c2cc3c(cc2C1)OCO3,period change,[18],0.095 h (inactive)
same,inhibition,[5],3% (inactive)
same,fluorescence ratio (interference),[6],1 (inactive)
same,remaining activity,[7],114% (inactive)
same,remaining activity,[8],78.1% (inactive)
same,fold change,[3]; stronger effect = lower value,1.05 (inactive) and 1 (inactive)
same,fold change,[3]; [22],0.665 and 1.11
same,cell count,[3]; [23],10000 and 7840
same,cell count,[3]; [24],9520 and 7820
same,outcome,[9],inactive
same,z-score,[10],0.825 (inactive) and 4.29 (active)
COc1cc2c(c(OC)c1OC)-c1ccc(O)c(=O)cc1C(N)CC2 (stereo not given),parasite load remaining,[1],59.8% (inactive)
same,viability,[1],94.7%
same,red/green cell ratio (normalised),[2],0.78 (inactive)
same,normalised cell number,[2]; [20],1.21
same,normalised cell number,[2]; [21],0.95
c1ccc2c(c1)[I+]c1ccccc1-2,period change,[18],-1.22 h (inactive)
same,inhibition,[5],-5% (inactive)
same,fluorescence ratio (interference),[6],1 (inactive)
same,remaining activity,[7],106% (inactive)
same,remaining activity,[8],103% (inactive)
same,fold change,[3]; stronger effect = lower value,1.1 (inactive) and 0.717 (inactive) and 0.928 (inactive)
same,fold change,[3]; [22],1.26 and 1.66 and 0.513
same,cell count,[3]; [23],1170 and 692 and 1240
same,cell count,[3]; [24],1070 and 966 and 1340
same,outcome,[9],active
same,z-score,[10],-1.03 (inactive) and -1.25 (inactive)
CO[C@H]1[C@H](O)[C@@H](O[C@H]2CC[C@]3(C=O)C4CC[C@]5(C)[C@@H](C6=CC(=O)OC6)CC[C@]5(O)C4CC[C@@H]3C2)O[C@@H](C)[C@@H]1O (stereo not given in full),score,[12],1.12
same,rescue above control,[13],-6.49
same,cytochrome c release ratio,[14],1.41
same,inhibition of aggregation,[15],0%
same,glutamate uptake change,[16],3.74%
same,aggregation suppression score,[17],1.22
same,parasite load remaining,[1],56.4% (inactive)
same,viability,[1],41.4%
same,red/green cell ratio (normalised),[2],0.18 (inactive)
same,normalised cell number,[2]; [20],0.18
same,normalised cell number,[2]; [21],0.03
CC(C)(C)c1o[nH]c(=O)c1CC(N)C(=O)O (stereo not given),period change,[18],-0.635 h (inactive)
same,inhibition,[5],-1% (inactive)
same,fluorescence ratio (interference),[6],1 (inactive)
same,remaining activity,[7],108% (inactive)
same,remaining activity,[8],110% (inactive)
same,fold change,[3]; stronger effect = lower value,1 (inactive) and 0.891 (inactive)
same,fold change,[3]; [22],1.8 and 0.776
same,cell count,[3]; [23],10700 and 8780
same,cell count,[3]; [24],10700 and 9850
same,outcome,[9],inactive
same,z-score,[10],-0.285 (inactive) and -0.155 (inactive)
S=C(NC1CCCCC1)N1CCC(c2cnc[nH]2)CC1,period change,[18],-1.93 h (inactive)
same,inhibition,[5],-3% (inactive)
same,fluorescence ratio (interference),[6],0.9 (inactive)
same,remaining activity,[7],89.7% (inactive)
same,remaining activity,[8],99.4% (inactive)
same,fold change,[3]; stronger effect = lower value,0.921 (inactive)
same,fold change,[3]; [25],0.93 (inactive)
same,fold change,[3]; [22],1.06 and 0.678
same,cell count,[3]; [23],8920 and 7940
same,cell count,[3]; [24],9690 and 8540
same,outcome,[9],inactive
same,z-score,"[19]; MELAS cybrid survival, CellTiter-Glo 48 h, stronger effect = higher value",0.603 (inactive)
same,z-score,"[19]; Rieske KO mouse fibroblast survival, CellTiter-Glo 72 h",0.478
same,z-score,[10],-0.46 (inactive) and -0.595 (inactive)
